High-throughput results: PubChem, several laboratories
AHR act: activates the human aryl hydrocarbon receptor; P35869; AHR-responsive luciferase reporter cells, luminescence; activation, % at 5 µM; 320,000 compounds, 2.5% hits; AID 2796; in the data active means activation above about 47%;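 further: 0% = vehicle wells and 100% = reference agonist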
esBAF inh: SWI/SNF esBAF complex inhibition; mouse ES cells, Bmi1-luciferase knock-in reporter, 24 h; 100% = twice the neutral-well signal; reporter increase, % at 12.5 µM; 350,000 compounds, 2% hits; AID 602393; in the data active means activation above about 40%;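 further: 0% = median of the plate's neutral control wells and 100% = double that signal; a rise in the Bmi1 reporter signal indicates esBAF inhibition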
Wnt bcat act: Wnt/beta-catenin pathway activation; activation, % at 9.35 µM; AID 743398; 300,000 compounds, 1.2% hits; Wnt/beta-catenin reporter cell assay, activator, plate reader; in the data active means activation above about 30%, passing the limit was not always enough;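 further: 0% = neutral control wells and 100% = positive control wells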
GAA850 FXN act: activators of GAA850 frataxin (FXN) promoter. HEK293 lucGAA850 FXN promoter luciferase reporter, 24 h; percent of 10 µM SAHA response. activation, % at 6 µM. 360,000 compounds, 0.56% hits;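 active means activation above the average of all compounds screened plus 3 SD, cutoff fixed separately per campaign, cut at about 7.5% in these data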;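 further: 0% = DMSO wells and 100% = 10 µM SAHA wells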
MITF TRPM1 HTS: MITF TRPM1 promoter activation in melanoma cells; activation, % at 12.5 µM; SK-MEL-5 TRPM1-promoter luciferase, 24 h; % of positive control, neutral wells = 0; 300,000 compounds, 0.75% hits;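 active means mean activation of at least 80% with every replicate also reaching 80%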;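 further: 0% = neutral control wells and 100% = parthenolide positive control wells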
AHR act confirm: confirmation of human aryl hydrocarbon receptor activators; shares compounds with AHR act; human cells, AHR-responsive luciferase reporter, luminescence; activation, % at 9 µM; 2,300 compounds, 87% hits; AID 2845; in the data active means activation above about 49%;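 further: HepG2 hepatoma cells carrying a DRE-driven firefly luciferase reporter; 0% = vehicle wells and 100% = reference agonist wells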
PXR act counter: activates human PXR in AHR activator counter-screen; AID 434939; 2,300 compounds, 88% hits; cell-based PXR reporter, luciferase luminescence; shares compounds with AHR act; activation, % at 11.6 µM; in the data active means activation above about 11%;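 further: human hepatoma DPX-2 cells expressing full-length human PXR; 0% = DMSO and 100% = reference agonist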
* = called active by the depositor. Sampled rows, rich in hits. Any-hit rate of the full collection: about 4.2%.

For Cn1c(/C=C/c2cccc([N+](=O)[O-])c2)nc2ccccc2c1=O the results were AHR act 92.9*, Wnt bcat act -2.2, GAA850 FXN act 1.2, MITF TRPM1 HTS 7.1, AHR act confirm -0.4 and PXR act counter 11.7*.
`O=S(=O)(Nc1cc(Sc2cccc3cccnc23)c(O)c2ccccc12)c1ccc(F)cc1` gave AHR act 85.0*, Wnt bcat act -0.6, AHR act confirm 24.9 and PXR act counter 132.1*.
Screening O=C(c1cccc(S(=O)(=O)N2CCc3ccccc32)c1)N1CCN(c2ccccn2)CC1 returned AHR act 79.8*, Wnt bcat act 1.2, GAA850 FXN act -7.0, MITF TRPM1 HTS 1.2, AHR act confirm 93.1* and PXR act counter 199.9*.
`CCC(=O)N(C)C[C@@H]1Oc2ncc(-c3ccc(C)cc3)cc2C(=O)N([C@@H](C)CO)C[C@H]1C` gave esBAF inh -7.8.
Cc1nc(C)c(C(=O)N/N=C/c2cn(C)c3ccccc23)s1 was read as AHR act 96.9*, esBAF inh 9.8, Wnt bcat act -0.2, GAA850 FXN act 0.5, MITF TRPM1 HTS 7.6, AHR act confirm 62.5* and PXR act counter 22.8*.
`COc1ccccc1-n1c(SCC(=O)NCC2CCCO2)nc2c([nH]c3ccccc32)c1=O` (stereo unspecified) gave AHR act 90.1*, esBAF inh 1.6, Wnt bcat act 2.8, GAA850 FXN act -3.6, MITF TRPM1 HTS -10.3, AHR act confirm 127.2* and PXR act counter 164.5*.
For CCOc1cccc2sc(NC(=O)c3ccc(Br)s3)nc12 the results were AHR act 97.4*, esBAF inh -17.5, Wnt bcat act 9.0, GAA850 FXN act -1.1, MITF TRPM1 HTS 31.1, AHR act confirm 20.3 and PXR act counter 13.1*.
`CCc1ccc(C(=O)CSC2=C(C#N)C(c3ccco3)C(C(C)=O)=C(C)N2)cc1` (stereo unspecified) gave AHR act 9.0.
Screening C[C@H]1CN([C@@H](C)CO)C(=O)c2cccc(NC(=O)C3CCCCC3)c2O[C@@H]1CN(C)S(C)(=O)=O returned esBAF inh 0.1.
`Fc1ccccc1-c1nc(-c2ccc(Br)o2)no1` gave AHR act 101.8*, Wnt bcat act 22.5, GAA850 FXN act 0.3, MITF TRPM1 HTS 10.4, AHR act confirm 142.6* and PXR act counter 31.3*.
Screening O=C1c2cc(F)ccc2-n2c1nc1ccccc1c2=O returned AHR act 100.2*, esBAF inh -1.1, Wnt bcat act 0.8, GAA850 FXN act -0.3, MITF TRPM1 HTS -98.5, AHR act confirm -16.3 and PXR act counter -16.8.
`Cc1cc(NCCOCCO)n2ncc(-c3ccc(Cl)cc3)c2n1` gave AHR act 126.2*, esBAF inh -1.4, Wnt bcat act inconclusive, GAA850 FXN act -1.8, MITF TRPM1 HTS -12.1, AHR act confirm 142.1* and PXR act counter 27.7*.
`C[C@@H]1CCCCO[C@@H](CN(C)C)[C@H](C)CN([C@@H](C)CO)C(=O)c2cc(NS(=O)(=O)c3ccccc3)ccc2O1` gave esBAF inh 6.5.
For CN(C)S(=O)(=O)c1cccc(C(=O)Nc2cc(Cl)ccc2O)c1 the results were AHR act 84.0*, esBAF inh inconclusive, GAA850 FXN act 3.0, MITF TRPM1 HTS 28.9, AHR act confirm 46.3 and PXR act counter 89.8*.
CO[C@H]1CN(C)C(=O)c2cc(NC(=O)c3nc4ccccc4s3)ccc2OC[C@@H](C)N(Cc2cccnc2)C[C@@H]1C was read as esBAF inh 10.9.
Cc1nc2nc(SCc3nc4ccccc4[nH]3)[nH]c2cc1Br was read as AHR act 25.5, Wnt bcat act 2.2 and GAA850 FXN act 1.0.
For Cc1ccc(C(=O)c2sc3c(c2N)c(=O)[nH]c(=O)n3CCc2ccccc2)cc1 the results were AHR act 86.0*, GAA850 FXN act 4.0, MITF TRPM1 HTS 4.7, AHR act confirm 92.5* and PXR act counter 42.4*.
Screening COc1ccc(Br)cc1/C=N/NC(=O)c1ccc(OC)c(OC)c1 returned AHR act 37.1, Wnt bcat act 1.9, GAA850 FXN act 1.2 and MITF TRPM1 HTS 10.8.
COc1cc(/C=C/c2nc3ccccc3c(=O)[nH]2)cc(OC)c1OC was read as AHR act 23.1, esBAF inh 27.6, Wnt bcat act 9.4, GAA850 FXN act 0.5 and MITF TRPM1 HTS 23.5.
`CN(C)C(=O)c1ccc(-c2ccc([C@H]3[C@@H](C#N)N(C(=O)C4CCOCC4)[C@H]3CO)cc2)cc1` gave esBAF inh 0.3.
C/C(=N\Nc1ccc([N+](=O)[O-])cc1)c1cc2ccccc2o1 was read as AHR act 80.8*, Wnt bcat act -0.6, GAA850 FXN act 2.6, MITF TRPM1 HTS -10.1, AHR act confirm 127.5* and PXR act counter 14.8*.
`CC(C)(C)c1cc(NC(=O)c2ccc(OC3CCCC3)cc2)no1` gave AHR act 4.0, Wnt bcat act -1.6, GAA850 FXN act -1.4 and MITF TRPM1 HTS 36.2.
For COCC(=O)Nc1ccc2c(c1)C(=O)N(C)C[C@H](OC)[C@H](C)CN(CCc1ccccc1)[C@H](C)CO2 the results were esBAF inh 3.7.
For N#Cc1c2ccc([N+](=O)[O-])cc2[n+]([O-])n1-c1ccccc1 the results were AHR act 200.0*, esBAF inh -24.3, Wnt bcat act 12.7, GAA850 FXN act -5.7, MITF TRPM1 HTS -89.5, AHR act confirm 252.6* and PXR act counter 19.3*.
C=CCCC(=O)Nc1nc(C)c(-c2csc(Nc3ccc(Cl)cc3Cl)n2)s1 was read as AHR act 102.0*, esBAF inh 12.9, Wnt bcat act -3.1, GAA850 FXN act -0.9, MITF TRPM1 HTS 6.0, AHR act confirm 73.2* and PXR act counter 25.4*.
O=C(NC(=S)NCc1ccccc1)c1ccc(Br)o1 was read as AHR act 14.6, esBAF inh -1.7, Wnt bcat act 0.4, GAA850 FXN act 1.4 and MITF TRPM1 HTS 6.7.
`CC(=O)c1c(C)[nH]c(C(=O)Nc2cccc(S(=O)(=O)N3CCOCC3)c2)c1C` gave AHR act 100.1*, Wnt bcat act 4.3, GAA850 FXN act 1.6, MITF TRPM1 HTS 0.3, AHR act confirm 78.1* and PXR act counter 33.7*.
For CC(C)NC(=O)N(C)C[C@H]1Oc2c(NS(=O)(=O)c3ccc(Cl)cc3)cccc2C(=O)N([C@H](C)CO)C[C@H]1C the results were esBAF inh -2.3.
C[C@@H]1CCCCO[C@H](CN(C)S(=O)(=O)c2cccs2)[C@H](C)CN([C@@H](C)CO)C(=O)c2cc(NC(=O)CCCN(C)C)ccc2O1 was read as esBAF inh 9.5.
